From PubChem BioAssay come the findings set out here.

The list shows a part of the results. A number with no mark means an inactive call. Calls of active or inactive are those of the source.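 Rule for the calls, unless noted: active = mean inhibition above the solvent-only control wells' mean plus 3 SD (cut at about 22% in these data); inactive = the rest.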

A short description of one assay: bacterial growth inhibition – absorbance, high throughput, counter-screen for RecBCD inhibitor project (AID 651983; in the data active = inhibition above about 20%;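 note: E. coli strain V66 grown with compound alone and no phage infection; 0% = bacteria with DMSO vehicle only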). Particulars: E. coli viability, absorbance (OD) growth; at 11.9 µM; hits give high values. Background: A counterscreen serves to expose hits that act by an unwanted route or on another target.
The term inhibition denotes the change of the read-out against control, counted positive when it falls. `CC(C)(C)C(=O)Nc1c(Br)c(C2CC2)nn1-c1ccccc1`: the inhibition is -0.19%.
With `CCN1CCN(c2nc(Nc3cc(OC)ccc3OC)nc(Nc3cc(OC)ccc3OC)n2)CC1`, the inhibition is -0.86%.
For the molecule `Cc1ccc(-c2cnc(C(O)c3cc(Cl)cc(Cl)c3)[nH]2)cc1` (centres undefined), the inhibition was 16.9%.
Still for that read-out and setting: for `S=C(NCC1COc2ccccc2O1)Nc1ccc(Br)cc1` (centres undefined) the value was 5.21%; for `COc1cccc(C(O)c2ncc(-c3ccc4ccccc4c3)[nH]2)c1` (centres undefined), 10.9%.
With `CC1(C(=O)NS(=O)(=O)c2ccccc2)CCN1C(=O)C/C=C/c1ccccc1` (centres undefined), the inhibition is -3.55%.
The same measure, in the same setting: for `CCN1CCN(C(=O)N[C@@H](C(=O)N[C@@H]2C(=O)N3C(C(=O)O)=C(CSc4nnnn4C)CS[C@H]23)c2ccc(O)cc2)C(=O)C1=O` the value was 101% (active); for `CC(=O)NC(c1cccs1)c1cc(Br)c2cccnc2c1O` (centres undefined), 16.4%.
Regarding `O=C1c2ccccc2C2=Nc3ccccc3SC(c3ccccc3F)C12` (centres undefined), the inhibition is 8.52%.
`C=CCNC(=O)CSc1nc2sc(C)c(C)c2c(=O)[nH]1`: the inhibition was -0.91%.
Turning to `CC1=C(C/C=C(\C)CCCC(C)CCCC(C)CCCC(C)C)C(=O)c2ccccc2C1=O` (centres undefined), the inhibition was 0.53%.
Same read-out and setting: for `CCCCC(=O)NC(c1ccc(OC)c(OC)c1)c1ccc2cccnc2c1O` (centres undefined) the value was 17.6%; for `NC1=NC(=O)C(Cc2cccc(Cl)c2Cl)S1` (centres undefined), 0.21%; for `Cc1ccc(NC(=O)Nc2nnc(-c3ccncc3)s2)cc1`, 3.97%.
Same read-out and setting: for `CCNC(=S)N(CCc1c(C)[nH]c2ccc(C)cc12)Cc1ccco1` the value was -0.24%.
In the case of `C=CCn1c(=O)c(C(=O)NCc2ccc3c(c2)OCO3)c(O)c2ccccc21`, the inhibition was 6.78%.
With `CCn1cc(C(=O)NCCO)c(=O)c2cc(F)c(N3CCN(C)CC3)cc21`, the inhibition was 104% (active).

Another assay can be described thus: reduced optical density, T4-challenged addAB+ bacteria – absorbance, E. coli V3065, T4 phage, counter-screen for RecBCD inhibitor project, confirmation (AID 651984).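 Note: higher means less bacterial growth from phage killing when AddAB is blocked.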 Particulars: E. coli expressing H. pylori AddAB + T4 phage, OD growth; at 11.9 µM; hits give high values; gene 2 mutant T4, recBCD-deleted host.
For `CC(C)(C)C(=O)Nc1c(Br)c(C2CC2)nn1-c1ccccc1`, the inhibition is 0.42%.
The same measure, in the same setting: as for `CCN1CCN(c2nc(Nc3cc(OC)ccc3OC)nc(Nc3cc(OC)ccc3OC)n2)CC1`, the figure is -2.43%.
`Cc1ccc(-c2cnc(C(O)c3cc(Cl)cc(Cl)c3)[nH]2)cc1` (centres undefined): the inhibition was 16.9%.
For `S=C(NCC1COc2ccccc2O1)Nc1ccc(Br)cc1` (centres undefined), the inhibition is 6.67%.
With `COc1cccc(C(O)c2ncc(-c3ccc4ccccc4c3)[nH]2)c1` (centres undefined), the inhibition was 13.4%.
As to `CC1(C(=O)NS(=O)(=O)c2ccccc2)CCN1C(=O)C/C=C/c1ccccc1` (centres undefined), the inhibition is -0.33%.
As for `CCN1CCN(C(=O)N[C@@H](C(=O)N[C@@H]2C(=O)N3C(C(=O)O)=C(CSc4nnnn4C)CS[C@H]23)c2ccc(O)cc2)C(=O)C1=O`, the inhibition was 3.42%.
For the molecule `CC(=O)NC(c1cccs1)c1cc(Br)c2cccnc2c1O` (centres undefined), the inhibition is 16.1%.
The same measure, in the same setting: for `O=C1c2ccccc2C2=Nc3ccccc3SC(c3ccccc3F)C12` (centres undefined) the value was 3.38%.
On the same count and under the same terms, as for `C=CCNC(=O)CSc1nc2sc(C)c(C)c2c(=O)[nH]1`, the figure is -2.04%; as for `CC1=C(C/C=C(\C)CCCC(C)CCCC(C)CCCC(C)C)C(=O)c2ccccc2C1=O` (centres undefined), -1.36%.
On to `CCCCC(=O)NC(c1ccc(OC)c(OC)c1)c1ccc2cccnc2c1O` (centres undefined), for which the inhibition was 25.8% (active).
The same measure, in the same setting: for `NC1=NC(=O)C(Cc2cccc(Cl)c2Cl)S1` (centres undefined) the value was -2.48%.
With `Cc1ccc(NC(=O)Nc2nnc(-c3ccncc3)s2)cc1`, the inhibition was 9.8%.
For the molecule `CCNC(=S)N(CCc1c(C)[nH]c2ccc(C)cc12)Cc1ccco1`, the inhibition was -0.97%.
The same measure, in the same setting: as for `C=CCn1c(=O)c(C(=O)NCc2ccc3c(c2)OCO3)c(O)c2ccccc21`, the figure is 6.71%; as for `CCn1cc(C(=O)NCCO)c(=O)c2cc(F)c(N3CCN(C)CC3)cc21`, 104% (active).
